Measurements from PubChem BioAssay (NCI).
The panel holds about 79,000 compounds, 15% with a hit somewhere; the sample as a whole holds those more often. Values without a mark were called inactive. Calls of active or inactive are those of the source. Cut-off read from the data, not from the text of the source: active = growth inhibition above about 70%; inactive = the rest.

Legend:
[1] = NCI Yeast Anticancer Drug Screen. Data for the rad50 strain (AID 155);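 note: 0% = growth of vehicle-only cultures of the same strain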; details: S. cerevisiae rad50 strain growth inhibition, stronger effect = higher value
How it was run: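 Yeast carrying a defined DNA repair defect were exposed to test compounds, and growth was compared with vehicle-treated controls to give percent inhibition.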

[2] = NCI Yeast Anticancer Drug Screen. Data for the mec2-1 strain (AID 157); details: S. cerevisiae mec2-1 strain, stronger effect = higher value
How it was run: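 Mutant yeast (mec2-1) grown with compound; growth inhibition relative to vehicle control reported.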

[3] = NCI Yeast Anticancer Drug Screen. Data for the sgs1 mgt1 strain (AID 161);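 note: 0% = growth of cultures given vehicle only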; details: S. cerevisiae sgs1 mgt1 strain, stronger effect = higher value
How it was run: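 Growth of a repair-deficient yeast mutant was monitored after compound treatment and expressed as inhibition relative to vehicle-treated cultures.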

[4] = NCI Yeast Anticancer Drug Screen. Data for the cln2 rad14 strain (AID 165);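 note: 0% = growth equal to vehicle treated cultures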; details: S. cerevisiae cln2 rad14 strain, stronger effect = higher value
How it was run: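 Readout is yeast growth inhibition versus vehicle-treated controls, using a strain with cln2 and rad14 alterations exposed to compound.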

[5] = NCI Yeast Anticancer Drug Screen. Data for the bub3 strain (AID 167); details: S. cerevisiae bub3 mutant strain, stronger effect = higher value
How it was run: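 Compounds were applied to a genetically altered yeast strain carrying a cell-cycle control defect. Growth inhibition was scored against vehicle-treated controls.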

[6] = NCI Yeast Anticancer Drug Screen. Data for the mlh1 rad18 strain (AID 175); details: S. cerevisiae mlh1 rad18 strain growth inhibition, stronger effect = higher value
How it was run: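 Genetically defined yeast (DNA repair-deficient) exposed to compounds; growth inhibition determined relative to vehicle.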

[7] = at 5.0 µM (retest, dose inferred, filed as 0.5)
[8] = at 50.0 µM (retest, dose inferred, filed as 5.0)

Structure (SMILES) | growth inhibition [1, 7] | growth inhibition [1, 8] | growth inhibition [2, 7] | growth inhibition [2, 8] | growth inhibition [3, 7] | growth inhibition [3, 8] | growth inhibition [4, 7] | growth inhibition [4, 8] | growth inhibition [5, 7] | growth inhibition [5, 8] | growth inhibition [6, 7] | growth inhibition [6, 8]
CNc1ncnc2nc(C)[nH]c12 | 0% | 20% | -3% | 3% | 0% | 16% | 2% | -4% | 1% | 2% | -13% | 16%
CC(C)(C)S(=O)(=O)O.[Ag] | 99% (active) | 99% (active) | 100% (active) | 99% (active) | 100% (active) | 100% (active) | 99% (active) | 99% (active) | 100% (active) | 99% (active) | 99% (active) | 99% (active)
Cc1cc(C(=O)c2ccccc2Cl)ccc1O | 10% | 98% (active) | -5% | 99% (active) | 3% | 98% (active) | -2% | 98% (active) | -3% | 99% (active) | 10% | 98% (active)
COc1ccc(N=NC(C#N)C#N)cc1 | 32% | 95% (active) | 6% | 97% (active) | 24% | 98% (active) | 2% | 96% (active) | 1% | 98% (active) | -10% | 96% (active)
CCC(CC)(c1ccccc1)C(O)c1ccccc1 (configuration not stated) | 11% | 94% (active) | -1% | 98% (active) | 6% | 98% (active) | 7% | 95% (active) | 6% | 94% (active) | 2% | 96% (active)
N#C/C(=N\O)C(N)=O | 19% | 87% (active) | -3% | 93% (active) | 2% | 83% (active) | -1% | 75% (active) | 3% | 86% (active) | 26% | 86% (active)
COCc1c(C#N)c(Cl)nc(C)c1[N+](=O)[O-] | 14% | 76% (active) |  |  | 14% | 94% (active) | 2% | 94% (active) | 8% | 97% (active) | 0% | 94% (active)
